Screening data as filed in PubChem BioAssay.
HT1080 IDH1KD tx – qHTS for induction of synthetic lethality in tumor cells producing 2HG: qHTS for the HT-1080-IDH1KD cell line; Potency, µM (top dose mostly 46.1 µM), without a hit: at the top dose activity, negative = toxicity, hits mostly cytotoxic; 2% of 360,000 active; HT-1080 IDH1 knockdown viability, ATP luminescence, 48 h;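 note: 0% = DMSO wells and -100% = cell-free medium wells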
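Viability of IDH1-knockdown HT-1080 fibrosarcoma cells was assessed by CellTiter-Glo after 48 h at 37 °C with titrated compound; concentration-effect curves were classified by fit quality and response size.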
KB-V1 MDR tox – qHTS assay for MDR1-selective chemotherapeutics: Primary screen using the drug-selected MDR subline cells KB-V1; KB-V1 MDR cells viability, CellTiter-Glo, 72 h; 3.4% of 400,000 active; Potency, µM (top dose mostly 46.1 µM), usual class: cytotoxic; note: % is set by controls: 0 for no effect and ±100 for the full control effect; nearly all actives have a fitted effect of over 60% in size
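Cytotoxicity via CellTiter-Glo luminescence after 72 h compound exposure at 37 degrees C. Cells: drug-selected KB-V1 line, DMEM phenol-red free plus 10% FBS. Compounds tested at multiple concentrations; normalized data fitted to concentration-effect curves.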
KB-3-1 tox – qHTS assay for MDR1-selective chemotherapeutics: Primary screen using the parental adenocarcinoma cell KB-3-1. Potency, µM (highest dose often 46.1 µM), most hits filed as cytotoxic. KB-3-1 viability, CellTiter-Glo ATP luminescence, 72 h. 1.4% of 400,000 active. AID 1347075, 2019; note: % is set by controls: 0 for no effect and ±100 for the full control effect; nearly all actives have a fitted effect of over 60% in size
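KB-3-1 parental drug-naive adenocarcinoma cells in DMEM/10% FBS, incubated 72 h at 37 C with pin-transferred compounds across a concentration series. Viability by CellTiter-Glo luminescence; concentration-response curves fitted after normalization.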
HT1080-NT tox – qHTS for induction of synthetic lethality in tumor cells producing 2HG: qHTS for the HT-1080-NT fibrosarcoma cell line; AID 686970, 2013; 1.6% of 360,000 active; Potency, µM (titrated, usually from 46.1 µM), for the others: top-dose activity, negative = less viability, actives largely listed as cytotoxic; HT-1080-NT fibrosarcoma viability, CellTiter-Glo ATP luminescence, 48 h;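 note: NT is the 2HG producing partner of a matched IDH1 knockdown line; 0% = DMSO-treated cells and -100% = media-only wells without cells; nearly all actives have a fitted effect of over 55% in size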
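HT-1080-NT; 750 cells/well; 5% FBS RPMI; 48 h compound, 37 degrees C; CellTiter-Glo luminescence; curve fitting and curve-class assignment.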
HepG2 viability – qHTS for Inhibitors of TGF-b: Cytotox Counterscreen; Potency, µM (doses to about 46.1 µM), without a hit: at the highest dose activity change, negative = cytotoxicity, usual class: cytotoxic; AID 588856, 2011; HepG2 CAGA-GFP viability, ATP luminescence, 18 h; 0.76% of 410,000 active
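HepG2 CAGA-GFP cells (1000/well, DMEM with 1% FBS) received compound, then TGF-beta at 500 pg/mL final, and were incubated 18 hours at 37 degrees C. Viability was read by CellTiter-Glo luminescence. Media-only wells were set as complete cell-killing and DMSO as no toxicity.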
TGFb inhibitor – qHTS for Inhibitors of TGF-b; HepG2 CAGA-GFP TGF-b/SMAD3 reporter, GFP fluorescence, 18 h; TGF-beta stimulated, 500 pg/mL final; Potency, µM (series often up to 46.1 µM), inactives show at the top dose activity, negative = inhibition, most hits filed as inhibitors; 1.2% of 410,000 active; note: % is set by controls: 0 for no effect and ±100 for the full control effect; nearly all actives have a fitted effect of over 65% in size
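Read-out: total well GFP (ex488/em500-530) summed from mean per-cell fluorescence. Cells: HEPG2 CAGA-GFP, 1% FBS DMEM, 18 h at 37 degrees C with 500 pg/mL final TGF-beta. Unstimulated wells served as the full-inhibition control; stimulated DMSO wells = 0%.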
Starred values were filed as active, the others as inactive; i = inactive; u = inconclusive; x = no result given; [ ] = another dose, or the depositor's remark. Most compounds without a hit are left out; they make up all but 6.6% or so of the library. Calls come from the whole dose curve; as a rule, active = well fitted curve in the direction sought with a large enough effect; inconclusive = small, poorly fitted or top-dose-only effect, or another doubt; inactive = no such curve, though single readings can be large; an effect the other way counts as inactive or inconclusive. Potency is the fitted concentration of half-maximal effect.

SMILES | HT1080 IDH1KD tx | KB-V1 MDR tox | KB-3-1 tox | HT1080-NT tox | HepG2 viability | TGFb inhibitor
CCn1c(=O)c(C(=O)CN2c3ccccc3CC2C)c(N)n(Cc2ccccc2)c1=O (centres undefined) | -18% | u | i | -20% | -21% | -24%
COc1ccc(C=O)cc1COc1ccc2c(c1)OCO2 | 23µM* | u | u | u | -3% | 5%
Cc1ccsc1CCN1C(=O)N(c2ccc(F)cc2)C(=O)C1CC(=O)Nc1ccccc1 (centres undefined) | x | i | i | x | -7% | -22%
Cc1cccn2c(=O)c(C(=O)NCc3cccc(F)c3)cnc12 | x | u | i | x | -13% | -5%
CC(=O)C1=CN(Cc2ccccc2)CCC1=O | 0% | i | i | 7% | -3% | -1%
CCOC(=O)c1[nH]c(C)c(C(=O)Nc2ccc(C)c(F)c2)c1C | 3.5µM* | 2.9µM* | u | 10µM* | -36% | -13%
Cc1ccc(N2CC(C)Cn3c2nc2c3c(=O)n(CC(=O)O)c(=O)n2C)cc1 (centres undefined) | x | u | i | x | -6% | 15%
COc1ccc(NS(=O)(=O)c2ccc(O)c(NC(=O)c3ccc(S(=O)(=O)N4CCCCCC4)cc3)c2)cc1 | u | i | i | u | -25% | -9%
COc1cccc(C(=O)Nc2ccc(F)cc2F)c1 | -12% | i | i | 16% | -4% | -4%
Cc1cccc(C(=O)NCCc2nc3ccccc3n2CCC(C)C)c1 | x | i | i | x | -35% | u
CC(C)c1ccc(N2C(=O)CSC23C(=O)N(Cc2ccccc2)c2ccccc23)cc1 (centres undefined) | x | 12µM* | u | x | 15% | 29%
COC(=O)c1cc(S(=O)(=O)NCc2ccccc2)c[nH]1 | 6% | i | i | 0% | -1% | 3%
O=C(O)c1cc([N+](=O)[O-])ccc1N1CCCCC1 | -18% | i | i | -1% | -24% | -27%
CCCCOc1ccc(C(=O)N(Cc2ccc(C(C)C)cc2)C2CCS(=O)(=O)C2)cc1 (centres undefined) | x | u | u | x | -11% | u
Cc1ccc(C)c(C(O)c2ncc(-c3ccc(F)cc3)[nH]2)c1 (centres undefined) | -3% | i | i | 2% | -11% | -3%
CCOC(=O)[C@H]1[C@H]2COc3ccc(Br)cc3[C@@H]2N2C(=O)CN(Cc3ccc(F)cc3)C(=O)[C@@]12C | 1% | i | u | 5% | -4% | u
CC(=O)c1cccc(NS(=O)(=O)c2ccc3c(c2)oc(=O)n3C)c1 | -19% | 16µM* | u | u | -26% | 15%
O=C(NNc1ccccc1)OCc1ccccc1 | 3.3µM* | i | i | u | -11% | 0%
CCOc1ccccc1N1CC(c2nc3ccccc3n2CCCOc2ccccc2)CC1=O (centres undefined) | x | i | i | x | -12% | 3%
CCc1ccc(-n2nc(CO)c(C(=O)NCCc3ccccc3)n2)cc1 | x | x | x | x | -10% | -4%
O=C1c2ccccc2NC(c2ccc(-c3ccc(F)cc3)o2)N1O (centres undefined) | x | i | u | x | -24% | -22%
CCN(C(=O)C1CCN(c2ncnc3c2nc2n3CCCCC2)CC1)c1cccc(Cl)c1 | x | x | x | x | -22% | 11µM*
COc1ccccc1CNC(=O)c1c[nH]c2ccc(S(=O)(=O)Nc3cc(C)cc(C)c3)cc2c1=O | x | i | i | x | -38% | u
Cc1ccc(C(=O)N(CCCN(C)C)c2nc3ccc(Cl)cc3s2)cc1C | 23µM* | i | i | 23µM* | 22µM* | u
CN(C)c1ccc(CN2CCCCCC2)cc1 | -1% | i | i | -7% | 6% | -1%
SMILES | HT1080 IDH1KD tx | KB-V1 MDR tox | KB-3-1 tox | HT1080-NT tox | HepG2 viability | TGFb inhibitor
O=c1oc(C2(O)CCCCC2)cc2ccc(-c3ccc4[nH]ccc4c3)cc12 | -18% | u | 0.82µM* | -6% | -18% | -11%
O=C(CSc1nnc(-c2cccnc2)s1)Nc1ccnc2ccccc12 | u | 1.6µM* | 2.3µM* | -12% | -22% | -29%
C[C@H]1CN([C@@H](C)CO)S(=O)(=O)c2ccc(Br)cc2O[C@@H]1CN(C)Cc1cccc(F)c1 | -23% | i | i | u | 13µM* | 18µM*
Cc1ccc(S(=O)(=O)Nc2ccc(O)c3ccccc23)c(C)c1 | u | i | i | 29µM* | -95% | u
COc1ccc(S(=O)(=O)Nc2ccccc2N2CCOCC2)cc1OC | -1% | 23µM* | i | -5% | -13% | 2%
Clc1cccc(CSc2nnc(-c3c[nH]c4ccccc34)o2)c1 | u | u | i | u | 13µM* | u
COc1ccccc1C(=O)N1CCC(c2noc(-c3ccc(S(=O)(=O)N4CCCC4)cc3)n2)CC1 | x | x | x | x | -31% | -14%
Cc1ccc(/C=N/Nc2nncn2N)cc1 | u | i | i | u | i | 11µM*
COc1ccc(C2=NOC(C(=O)NCc3ccco3)C2)cc1 (centres undefined) | 6.3µM* | 7.3µM* | 13µM* | 7.1µM* | 2% | 0%
C=CCn1c(-c2csc3c2CCC(C)C3)n[nH]c1=S (centres undefined) | -17% | i | i | -14% | -15% | u
CCOC(=O)C1=C(CSCc2ccccc2)NC(=O)NC1c1cc(C)ccc1C (centres undefined) | u | 9.2µM* | i | u | -59% | u
COc1cc(/C=C/c2nc3ccccc3nc2/C=C/c2cc(OC)c(OC)c(OC)c2)cc(OC)c1OC | x | i | u | x | -9% | 3%
CSc1nc(N)nc(SCC(=O)Nc2cccc(F)c2)c1C#N | -21% | 2.3µM* | u | -3% | -30% | u
O=C(CSc1nc2c(c(=O)[nH]1)CCCC2)Nc1ccc(Br)cc1 | x | i | i | x | -13% | -6%
CCOC(=O)c1cnc(Nc2nc3ccccc3o2)nc1C | 3.5µM* | i | 11µM* | 2.8µM* | -41% | 0%
